# Mtb FBA inh: Mtb FBA enzyme inhibitors, primary screen, biochemical, fluorescence, strain H37Rv; purified M. tuberculosis FBA, fluorescence read-out; inhibition, % at 1 µM; 2.3% of 360,000 active;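 also: 0% = vehicle and 100% = reference inhibitor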
# BJeLR viability: MLPCN primary cell-based screen for lethality selective to Ras in HRASV12 cells | BJeLR (HRASV12) viability, CellTiter-Glo ATP luminescence, 48 h | inhibition, % (no concentration beside the values) | 0.17% of 300,000 active | AID 1554, 2009; in the data active = inhibition above about 50%
# RecA intein inh: Mtb RecA intein splicing inhibitors, primary screen, biochemical, fluorescence, HTS | 0.75% of 290,000 active | cell-free RecA intein splicing | Protein RecA (Mycobacterium tuberculosis (strain ATCC 25618 / H37Rv)), P9WHJ3 | inhibition, % (test concentration not listed); in the data active = inhibition above about 30%;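 also: 0% = vehicle wells and 100% = reference inhibitor control wells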
# Target sequence (P9WHJ3 whole entry, looked up): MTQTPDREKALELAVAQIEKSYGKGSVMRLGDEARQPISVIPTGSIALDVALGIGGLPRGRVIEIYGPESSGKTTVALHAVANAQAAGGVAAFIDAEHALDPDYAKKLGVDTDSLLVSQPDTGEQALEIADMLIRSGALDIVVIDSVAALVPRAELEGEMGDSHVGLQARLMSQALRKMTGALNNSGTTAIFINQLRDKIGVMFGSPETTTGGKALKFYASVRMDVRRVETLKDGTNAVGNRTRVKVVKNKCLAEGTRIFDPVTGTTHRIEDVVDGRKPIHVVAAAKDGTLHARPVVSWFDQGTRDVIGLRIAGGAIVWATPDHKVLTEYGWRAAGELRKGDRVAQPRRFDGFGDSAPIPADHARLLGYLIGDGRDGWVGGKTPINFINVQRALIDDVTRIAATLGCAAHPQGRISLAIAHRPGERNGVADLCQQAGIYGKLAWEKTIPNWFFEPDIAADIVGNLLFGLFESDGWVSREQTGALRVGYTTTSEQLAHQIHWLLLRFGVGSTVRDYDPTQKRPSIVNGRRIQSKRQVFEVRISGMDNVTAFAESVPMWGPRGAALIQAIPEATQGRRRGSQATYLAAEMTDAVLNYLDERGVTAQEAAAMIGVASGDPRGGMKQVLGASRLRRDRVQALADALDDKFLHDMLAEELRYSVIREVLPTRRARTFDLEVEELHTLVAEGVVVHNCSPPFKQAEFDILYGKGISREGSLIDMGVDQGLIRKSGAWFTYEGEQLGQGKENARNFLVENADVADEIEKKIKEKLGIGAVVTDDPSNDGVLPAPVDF
# GDH-TPI counter-1: GDH-TPI coupling enzyme inhibitors, primary screen, artefact control for M. tuberculosis FBA inhibitor project, biochemical, absorbance, full deck. GDH-TPI coupled enzyme counterscreen, NADH absorbance. inhibition, % at 4.8 µM. 1.2% of 360,000 active. AID 588335, 2011; in the data active = inhibition above about 30%;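 also: 0% = DMSO wells and 100% = wells lacking the enzyme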
# PrPC TRFRET: inhibitors of human cell surface prion protein PrPC, primary screen, cell-based, TR-FRET. AID 720596, 2013. 0.43% of 370,000 active. TR-FRET read-out. inhibition, % at 13.8 µM; in the data active = inhibition above about 24%; also: 0% = median of the test wells and 100% = reference compound wells
# Mtb FBA inh conf: M. tuberculosis aldolase blockers, biochemical, fluorescence, strain H37Rv, confirmation | shares compounds with Mtb FBA inh | purified M. tuberculosis FBA, fluorescence read-out | inhibition, % at 1 µM | 78% of 5,600 active | AID 651616, 2012;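 also: 0% = vehicle wells and 100% = reference inhibitor wells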
# GDH-TPI counter-2: GDH-TPI coupling enzyme inhibitors, artefact control for M. tuberculosis FBA inhibitor project, biochemical, fluorescence, high throughput | shares compounds with Mtb FBA inh | GDH-TPI coupled enzyme counterscreen | inhibition, % at 1 µM | 81% of 5,600 active | AID 652141, 2013; in the data active = inhibition above about 10%
# GDH-TPI dose: GDH-TPI coupling enzyme inhibitors, dose response, artefact control for M. tuberculosis FBA inhibitor project, biochemical, fluorescence, IC50; shares compounds with Mtb FBA inh; GDH-TPI coupled enzyme assay, artifact counterscreen; IC50, µM; 79% of 170 active; call rule not given here
# The depositor's hits bear a star; x = not tested or not shown; + = active, no number. Compounds with a hit are over-represented: about 4.2% of the library has one in this group of screens. Rule as the data show it, unless noted: active = inhibition above about 27%; inactive = the rest.
SMILES,Mtb FBA inh,BJeLR viability,RecA intein inh,GDH-TPI counter-1,PrPC TRFRET,Mtb FBA inh conf,GDH-TPI counter-2,others
CC(C)N(C(=O)[C@H]1C[C@H](CC(=O)NCCN2CCOCC2)C(=O)N2CCc3c([nH]c4cc(-c5ccco5)ccc34)[C@]12C)C(C)C,36*,x,x,4,-1,150*,124*,
CCOC(=O)C1CC(c2ccccc2)=NN1c1ccccc1 (stereo unspecified),72*,x,x,23,-13,35*,28*,
O=c1[nH]c2cc3c(cc2cc1CN(Cc1nnnn1CC1CCCO1)C1CCCC1)OCO3 (stereo unspecified),76*,-10,-12,12,-2,33*,29*,
CSc1ccc(/C=C(\C(=O)O)c2ccc(S(=O)(=O)N3CCCCC3)s2)cc1,37*,-6,2,29,9,1,-5,
COc1ccc2c(c1)NC(=O)[C@@]2(CCN1C(=O)c2ccccc2C1=O)c1[nH]c2ccccc2c1CCN1C(=O)c2ccccc2C1=O,x,x,x,x,-12,x,x,
Cc1cc(C)cc(N(CC(=O)Nc2ccc(-c3nc4ccc(C)cc4s3)cc2)S(C)(=O)=O)c1,24,-3,-2,18,-1,x,x,
Cc1cc(/C=C(\C#N)C(=O)O)c(C)n1CCC(C)C,3,4,1,23,-3,x,x,
C[C@H]1COc2cc(Br)ccc2S(=O)(=O)N1Cc1cn(Cc2ccc(F)cc2)nn1,x,x,x,x,-6,x,x,
COc1ccc(-c2sc(C(=O)c3ccc(Cl)cc3Cl)cc2CC(=O)O)cc1,45*,-11,-39,16,-18,73*,55*,
O=S(=O)(Nc1cccc2ccccc12)N1CCCC1,28*,-5,3,-5,9,72*,59*,
CS(=O)(=O)Nc1ccccc1C(=O)NCC1(N2CCCCC2)CCCCC1,45*,-1,-2,-2,3,9,-5,
Cc1ccc(N2CCCn3c2cc(C)c(C#N)c3=O)cc1Cl,-1,4,5,16,-1,x,x,
CCOC(=O)c1cc2nc(-c3ccco3)cc(C(F)(F)F)n2n1,28*,-12,-18,7,0,+,+,
COC(=O)C[C@@H]1CC[C@H]2[C@@H](COc3ccc(NC(=O)c4ccc(Cl)cc4)cc3C(=O)N2C)O1,x,x,x,x,-3,x,x,
CN1C(=O)c2cc(NC(=O)Nc3ccc(F)c(F)c3)ccc2OC[C@H]2O[C@@H](CC(=O)O)CC[C@H]21,x,x,x,x,-6,x,x,
CCCCn1nc2cc(C(=O)NC3CCc4ccccc43)ccc2c1OCC (stereo unspecified),53*,-2,6,-3,11,+,+,
CC1(C)CCC[C@]2(C)[C@H]3CC(=O)O[C@]3(C)CC[C@@H]12,91*,-7,-1,-3,0,197*,147*,
Cc1ccc(C2=N/C(=C\c3cccc(F)c3)C(=O)O2)cc1,0,8,-1,3,-1,x,x,
COc1ccc2nc(/N=C(\N)NC(=O)C(C)(C)C)nc(C)c2c1,46*,3,-5,5,-3,10,-4,GDH-TPI dose=3.6*
C=C(C)Cn1c(SCC(=O)N/N=C(\C)c2ccc([N+](=O)[O-])cc2)nnc1-c1ccc(Br)cc1,x,x,x,x,-3,x,x,
C=CCn1c(O)c(N=NC(=S)Nc2ccc(OC)cc2)c2ccccc21,-10,2,8,19,4,x,x,
COC(=O)[C@]12C[C@H](CC(=O)NCc3ccc(OC)c(OC)c3)C(=O)N(Cc3ccc4c(c3)OCO4)C1=C[C@H](COCc1ccccc1)O[C@@H]2C,x,x,x,x,-4,x,x,
COC(=O)C1=CN(CC2CCCO2)C=C(C(=O)OC)C1c1cc(OC)c(OC)c(OC)c1 (stereo unspecified),52*,0,-76,18,-7,0,-5,
COc1ccc2cc(C(=O)C3CCCN(C(=O)c4csnn4)C3)ccc2c1 (stereo unspecified),96*,-5,-1,26,2,44*,35*,
CC(C)(C)c1ccc(-c2nnc(SCC(=O)Nc3ccc(Oc4ccccc4)cc3)n2Cc2ccco2)cc1,x,x,x,x,3,x,x,
SMILES,Mtb FBA inh,BJeLR viability,RecA intein inh,GDH-TPI counter-1,PrPC TRFRET,Mtb FBA inh conf,GDH-TPI counter-2,others
O=C(O)c1cc(-c2ccccc2)nc2ccccc12,9,-9,4,20,8,x,x,
Cc1c(CC(=O)O)c(=O)oc2c(C)c(OCc3c(F)cccc3Cl)ccc12,44*,1,-2,12,-10,76*,67*,
O=S1(=O)CC2c3ccccc3CN2CN1C1CCCC1 (stereo unspecified),x,x,x,x,3,x,x,
CCOC(=O)C(=O)C1=CN(Cc2ccccc2)C=C(C#N)C1,29*,-7,-4,16,-4,98*,70*,
Cc1sc2ncnc(N3CCN(C(=O)c4ccco4)CC3)c2c1C,1,2,-6,-1,7,x,x,
COc1cccc(OC)c1NC(=O)OCCN1CCCC12CCC(c1ccccc1)CC2 (stereo unspecified),x,x,x,x,3,x,x,
COc1ccc(Nc2nc(Nc3ccc(OC)cc3)nc(SC3=NCCS3)n2)cc1,41*,-2,4,-5,7,116*,77*,
CCOC(=O)Cc1cc(=O)n2[nH]c(C)c(-c3ccc(Cl)cc3)c2n1,62*,-5,0,11,3,156*,110*,
CC1(C(=O)N(c2ccccc2)C(C(=O)NC2CCCC2)c2ccccn2)CC(=O)N=C2C=CC=CN21 (stereo unspecified),96*,x,x,14,-4,107*,81*,
CCOC(=O)C1CCN(C(=O)c2cn(CCOC)c(=O)c3c2c2ccccc2n3C)CC1,46*,0,0,11,7,84*,68*,
C/C(=N\Nc1cc(C)nc(-c2ccccc2O)n1)c1ccccc1,2,0,8,11,0,x,x,
Cc1ccccc1CN1CCCCC(NC(=O)Nc2cccc(F)c2)C1=O (stereo unspecified),x,x,x,x,10,x,x,
O=C1C[C@@H](C(=O)Nc2ccc(Cl)cc2)[C@@H](c2ccccc2)O1,x,x,x,x,1,x,x,
CC(C)CN1Cc2cc(-c3ccccc3)ccc2-n2nncc2C1,31*,x,x,x,-2,+,+,
CCOc1ccc2oc(-c3ccccc3)c(C(=O)N3CCN(C)CC3)c2c1,71*,-1,-3,21,4,92*,58*,

# Screening results: PubChem, several laboratories
